Laboratory results: PMC5540273 (PLoS ONE, 2017)

Experiments:
Settings in all cases: concentration: 1 μM,replicates: in singlicate; n = 1
TNNI3K = test system: TNNI3K
TRKA = test system: T1, TRKA
T1 construct: gene NTRK1

TRKB = test system: TRKB
TRKC = test system: T2, TRKC
T2 construct: gene NTRK3

TRPM6 = test system: TRPM6
TSSK1B = test system: TSSK1B
TSSK3 = test system: TSSK3
TTK = test system: TTK
TXK = test system: TXK
[1] = test system: TYK2(JH1domain-catalytic)
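Also: KINOMEscan kinase panel screen.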

SMILES | %Inh (TNNI3K) [%] | %Inh (TRKA) [%] | %Inh (TRKB) [%] | %Inh (TRKC) [%] | %Inh (TRPM6) [%] | %Inh (TSSK1B) [%] | %Inh (TSSK3) [%] | %Inh (TTK) [%] | %Inh (TXK) [%] | %Inh [1] [%]
CC(C)c1nc(-c2cccc(NS(=O)(=O)c3ccccc3)c2)c(-c2ccnc(Nc3ccc4c(c3)CN(C)CC4)n2)s1 [GSK1649598] | 85 | 65 | 41 | 0 | 68 | 16 | 0 | 23 | 71 | 55
FC(F)(F)c1cc(Br)cc(Nc2nccc(-c3cnn4ncccc34)n2)c1 [GW810578] | 66 | 48 | 0 | 1 | 0 | 5 | 5 | 41 | 7 | 0
C[C@@H]1CNc2c(sc3ccc4nc(-c5ccncc5)ccc4c23)C(=O)N1 | 0 | 0 | 0 | 0 | 0 | 33 | 2 | 16 | 0 | 46
Cn1ccc2ncnc(Oc3ccc(NC(=O)Nc4cnn(C(C)(C)C)c4)c(Cl)c3)c21 | 54 | 39 | 56 | 82 | 0 | 0 | 7 | 4 | 0 | 0
Cc1nnc(-c2ccc3occ(-c4ccc(S(C)=O)cc4)c3n2)o1 (stereo not drawn) | 0 | 0 | 0 | 0 | 0 | 0 | 0 | 8 | 0 | 0
CN1CCN(CCCNc2nccc(-c3c(-c4ccc(F)cc4)nn4cc(C(N)=O)ccc34)n2)CC1 [GW622475] | 3 | 43 | 10 | 6 | 23 | 18 | 24 | 8 | 47 | 0
CCNCC(Cc1ccccc1)NC(=O)c1cc(Br)c(-c2ccnc3[nH]ccc23)s1.Cl.Cl (stereo not drawn) [GSK1383280] | 11 | 90 | 77 | 50 | 8 | 60 | 13 | 67 | 0 | 46
CS(=O)(=O)c1cccc(CNc2nc(Nc3ccc4c(c3)[C@@H]3C[C@@H]4CNC3=O)ncc2C(F)(F)F)c1 | 0 | 99.2 | 96.8 | 90.4 | 0 | 0 | 6 | 99.8 | 28 | 94.7
O=c1[nH]cc(-c2ccc(O)cc2)c2sc(-c3ccncc3)cc12 [GSK1033723] | 18 | 46 | 0 | 14 | 2 | 0 | 9 | 11 | 5 | 0
c1ccc(Oc2ccc(Nc3ccnc4ccc(-c5ccccn5)cc34)cc2)cc1 [GW407034] | 0 | 0 | 15 | 9 | 27 | 27 | 19 | 1 | 27 | 7
Cc1cccc(-c2nc(Nc3ccncc3)c3sccc3n2)n1 [GW869641] | 7 | 6 | 6 | 5 | 38 | 0 | 24 | 27 | 0 | 20
O=C(Nc1ccc(Oc2ccc3nc(NC(=O)C4CC4)cn3n2)c(F)c1)c1cccn(-c2ccccc2)c1=O | 12 | 87 | 80 | 20 | 0 | 0 | 0 | 10 | 69 | 0
COC(=O)c1cccc(NC(=O)NC2CCN(c3ccnc(NCc4ccc(F)cc4)n3)CC2)c1 [GSK1379860] | 0 | 0 | 12 | 24 | 0 | 0 | 11 | 0 | 7 | 13
Cn1ccc2ncnc(Oc3ccc(NC(=O)Nc4cc(C(C)(C)C)on4)c(Cl)c3)c21 | 90.7 | 96.1 | 96.4 | 99.1 | 0 | 0 | 3 | 2 | 0 | 7
CC(=O)Nc1nc2cnc(Nc3cc(NC(=O)c4cccc(CC(C)(C)C#N)c4)ccc3C)nc2s1 | 57 | 0 | 0 | 7 | 2 | 19 | 1 | 12 | 1 | 0
Cc1ccc2c(-c3ccnc(Nc4ccc(C(F)(F)F)cc4)n3)cnn2n1 [GW819776] | 3 | 0 | 0 | 0 | 43 | 0 | 0 | 38 | 0 | 5
O=C(Nc1n[nH]c2cc(-c3ccco3)ccc12)C1CC1 [SB-737447] | 0 | 57 | 19 | 32 | 0 | 0 | 0 | 18 | 0 | 21

SMILES | %Inh (TNNI3K) [%] | %Inh (TRKA) [%] | %Inh (TRKB) [%] | %Inh (TRKC) [%] | %Inh (TRPM6) [%] | %Inh (TSSK1B) [%] | %Inh (TSSK3) [%] | %Inh (TTK) [%] | %Inh (TXK) [%] | %Inh [1] [%]
Cc1ccn2nc(-c3ccc(F)cc3)c(-c3ccncc3)c2c1.Cl [GW457859] | 0 | 6 | 39 | 24 | 14 | 0 | 0 | 0 | 20 | 26
Cc1ccc(Nc2ccnc(Nc3ccc4c(c3)CS(=O)(=O)C4)n2)cc1O.Cl [GW579362] | 70 | 100 | 91.7 | 78 | 25 | 1 | 27 | 81 | 90 | 96.9
CN(c1ccc2c(c1)nc(NCc1ccc(F)cc1)n2C)c1ccnc(Nc2ccc(CS(C)(=O)=O)cc2)n1.Cl [GW813244] | 11 | 0 | 7 | 0 | 24 | 0 | 4 | 0 | 80 | 36
COc1cccc(CNC(=O)NC2CCN(c3ccnc(Nc4cc(OC)c(OC)c(OC)c4)n3)C2)c1 (stereo not drawn) [GSK1379765] | 0 | 52 | 7 | 55 | 0 | 0 | 18 | 22 | 0 | 54
CC(=O)Nc1ccc(-c2cc3ncnc(SCC(=O)O)c3s2)cc1 | 0 | 31 | 0 | 0 | 23 | 21 | 0 | 0 | 17 | 37
CCCC(=O)Nc1n[nH]c2ncccc12 [SB-601436] | 0 | 0 | 6 | 28 | 2 | 0 | 0 | 0 | 0 | 0
C[C@@H](Oc1cc(-n2cnc3cc(-c4ccncc4)ccc32)sc1C(N)=O)c1ccccc1Cl [GSK479719] | 29 | 66 | 52 | 50 | 0 | 34 | 13 | 2 | 0 | 25
Cn1ccc2ncnc(Oc3ccc(NC(=O)Nc4ccnc(C(F)(F)F)c4)c(Cl)c3)c21 | 58 | 5 | 0 | 27 | 0 | 0 | 0 | 0 | 0 | 0
CCOC(=O)N1CCC(n2cnc(-c3ccc(F)cc3)c2-c2ccnc(N)n2)CC1 [SB-219952] | 0 | 42 | 34 | 24 | 4 | 0 | 12 | 0 | 16 | 48
O=C(NOCC1CC1)c1cc(Br)c(F)c(F)c1Nc1ccc(I)cc1Cl | 0 | 1 | 20 | 0 | 0 | 0 | 9 | 0 | 0 | 0
O=C(NCC1CC1)c1ccc(-c2cc(C(=O)NC3CC3)ccc2F)cc1 [GW810445] | 0 | 14 | 0 | 0 | 0 | 0 | 0 | 12 | 0 | 19
CN1CCN(CCNc2nc3cc(Oc4ccc(NC(=O)Nc5cc(C(F)(F)F)ccc5F)cc4)ccc3[nH]2)CC1.Cl.Cl [GW768504] | 0 | 0 | 0 | 0 | 0 | 8 | 0 | 41 | 0 | 0
O=C(Nc1cccc(Oc2ccc3nccn3n2)c1)Nc1cccc(C(F)(F)F)c1 | 66 | 76 | 35 | 55 | 0 | 13 | 0 | 0 | 22 | 9
O=C(Nc1ccccc1)c1cccc(Oc2ccc3nccn3n2)c1 | 2 | 0 | 0 | 21 | 0 | 0 | 0 | 0 | 0 | 5
O=C1NCCc2[nH]c(-c3ccncc3)cc21 | 0 | 10 | 19 | 14 | 0 | 0 | 0 | 1 | 2 | 80
C[C@@H](Oc1cc(-n2cnc3ccc(-c4ccncc4)cc32)sc1C(N)=O)c1ccccc1Cl [GSK483724] | 6 | 57 | 7 | 18 | 34 | 29 | 17 | 34 | 11 | 18
